Results taken from PubChem BioAssay (NCATS).
A number with no mark means an inactive call. Inconclusive results are not listed. Active and inactive are the calls of the source. Unless noted, the call rests on the fitted dose curve; in most records, active means well fitted curve in either direction with a large enough effect (not every such curve was filed as active); inconclusive means small, poorly fitted or top-dose-only effect, or another doubt; inactive means flat fitted curve, though single readings scatter.

Legend:
[1] = target: Lysosomal acid glucosylceramidase (Homo sapiens) (UniProt P04062); test: Glucocerebrosidase-p2 (AID 348; in the data active means potency below about 10 µM; further: potency means the concentration at half of the fitted maximal effect); conditions: purified GBA, blue fluorogenic substrate, 40 min
Outline: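 Normal human glucocerebrosidase (0.2 nM) with blue fluorogenic substrate (80 uM final) in citrate/phosphate pH 5.9 with 10mM sodium taurocholate, 0.01% tween-20; 40 min RT, NaOH/glycine stop; fluorescence Ex 365/Em 440; AC50 from a titration from 0.6 nM upwards.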

[2] = AP1 Signaling Pathway (AID 357); conditions: ME-180 AP-1-bla reporter, EGF-induced, beta-lactamase ratio, 5 h; at 7.69 µM (top of the series) unless noted;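 further: ME-180 reporter cells stimulated with EGF at its EC50 level; on the % scale 0 is the no-effect control and ±100 the full control effect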
Outline: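 Titration-series screen for positive or negative modulators of EC50 EGF-induced signaling in ME-180 cells carrying an AP-1-driven beta-lactamase reporter. After 5 hours at 37 degrees Celsius, CCF4 460nm/530nm emission ratio gave %Activity; AC50 values derived.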

[3] = target: Cytochrome P450 1A2 (Homo sapiens) (UniProt P05177); test: p450-cyp1a2 (AID 410; calls by dose curve; further: potency means the concentration at half of the fitted maximal effect;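 on activity change, negative = inhibition: -100% = full effect of reference inhibitor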); conditions: recombinant CYP1A2, luciferin-ME demethylation, luminescence; series mostly up to 57 µM
Outline: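 Luminescent demethylation readout: Luciferin-ME (100uM, equal to Km) turned over by 20nM CYP1A2 for 60 min at room temperature after NADPH regeneration addition, following 10 min compound preincubation. Normalization used 57 uM furafylline as full inhibition.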

[4] = NFAT Signaling Pathway (AID 444); conditions: Jurkat NFAT-bla M1, carbachol, beta-lactamase ratio, 5 h; at 7.69 µM (top of the series) unless noted;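 further: carbachol stimulus at about its EC50 of 1 µM final; on the % scale 0 is the no-effect control and ±100 the full control effect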
Outline: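 Jurkat cells with NFAT-driven β-lactamase reporter and co-expressed M1 receptor, stimulated with carbachol (final 1 uM, ~EC50), compound titration, 5 h at 37 °C. CCF4 loaded 1 h at RT; 460/530 nm ratio gave %activity and AC50.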

[5] = Stat Signaling Pathway (AID 446); conditions: ME-180 SIE beta-lactamase reporter, IL-6 stimulated, 5 h; at 7.69 µM (top of the series) unless noted;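 further: ME-180 cervical cancer cells given 40 pM IL-6 alongside compound; SIE-controlled beta-lactamase reporter measured as 460/530 nm FRET emission ratio; on the % scale 0 is the no-effect control and ±100 the full control effect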
Outline: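 Emission at 460 and 530 nm (excitation 405 nm) reports SIE-controlled beta-lactamase in ME-180 cells. Cells received compound with 40 pM IL-6 for 5 hrs at 37 C; data scaled between 300 pM IL-6 and 125 nM JAK-inhibitor controls.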

[6] = target: Glucocorticoid receptor (Homo sapiens) (UniProt P04150); test: GR-GFP Redistribution (AID 450;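 active means compounds whose dose series gives a full or clear partial fitted curve of increased nuclear translocation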; further: potency means the concentration at half of the fitted maximal effect); conditions: U2OS GR-GFP nuclear translocation, laser cytometry, 2 h
[7] = target: Glucocorticoid receptor (Homo sapiens) (UniProt P04150); test: GR-EFC Redistribution (AID 451; calls by dose curve; further: potency means the concentration at half of the fitted maximal effect); conditions: CHO-K1 GR-EFC translocation, beta-gal luminescence, 2 h
Outline: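 CHO-K1 cells expressing nuclear EA and GR-ED fragments of b-gal; compounds titrated up to 46 uM final, 2 h at 37 C. GR nuclear translocation read as complemented b-gal luminescence after 1 h RT detection.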

[8] = target: Mitogen-activated protein kinase 10 (Mus musculus) (UniProt Q61831); test: JNK3 AlphaScreen Assay (AID 530); conditions: JNK3 lysate, c-Jun phosphorylation; series mostly up to 57.1 µM;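 further: kinase came from lysate of stimulated human HepG2 cells; signal reports phosphorylation of biotinylated GST-cJun 1-79 at Ser73 with 10 µM ATP; on the % scale 0 is the no-effect control and ±100 the full control effect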
Outline: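 Activity was read by AlphaScreen after JNK3-containing HepG2 lysate (cytokine pre-activated) phosphorylated biotinylated GST-cJun with 10 uM ATP at room temperature. Phospho-Ser73 cJun antibody with Protein-A acceptor beads provided detection.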

[9] = target: Cytochrome P450 3A4 (Homo sapiens) (UniProt P08684); test: qHTS Assay for Activators of Cytochrome P450 3A4 (AID 885; active means well fitted curve in the direction sought with a large enough effect; an effect the other way counts as inactive or inconclusive; further: nearly all actives have a fitted effect of over 65% in size); conditions: recombinant CYP3A4, Luciferin-PPXE luminescence, 60 min; series mostly up to 57.1 µM
Outline: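 Activators are scored by enhanced luminescence from CYP3A4 conversion of luciferin-PPXE (25uM, equal to KM) to luciferin, after 60 min at RT with an NADPH-regenerating system.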

[10] = Primary qHTS for small molecule stabilizers of the endoplasmic reticulum resident proteome: Secreted ER Calcium Modulated Protein (SERCaMP) assay (AID 1508630; active means well fitted curve in the direction sought with a large enough effect; an effect the other way counts as inactive or inconclusive; further: on the % scale 0 is the no-effect control and ±100 the full control effect); conditions: SH-SY5Y GLuc-SERCaMP (Gaussia luciferase released on ER calcium loss) secretion, thapsigargin, luminescence; series mostly up to 38.4 µM
Outline: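 The SH-SY5Y reporter protocol was run at 3 concentrations up to 38.3 uM (primary) or 11 concentrations (follow-up): 16 h compound, 100 nM thapsigargin for 4 h, then extracellular luciferase luminescence.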

[11] = target: 3',5'-cyclic-AMP phosphodiesterase 4B (Homo sapiens) (UniProt Q07343); test: qHTS Assay for Inhibitors of PDE-IV (AID 607; active means well fitted activation curve with a large enough effect in the main read-out, with a control signal flat, not every such curve was filed as active; further: % of control where 0% means no effect); conditions: HEK293 ACTOne CNG channel cells, membrane potential fluorescence; series mostly up to 22.9 µM
Outline: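 The readout is membrane depolarisation from a cAMP-sensing CNG channel, detected with a potential dye at ex 535/em 590. Cells were HEK293-derived (endogenous PDE-IV) at 1000 cells/well, titrated up to 22.9 uM final.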

[12] = target: Cytochrome P450 2C9 (Homo sapiens) (UniProt P11712); test: qHTS Assay for Inhibitors and Substrates of Cytochrome P450 2C9 (AID 883; active means well fitted curve in the direction sought with a large enough effect; an effect the other way counts as inactive or inconclusive; further: on the % scale 0 is the no-effect control and ±100 the full control effect; nearly all actives have a fitted effect of over 60% in size); conditions: recombinant CYP2C9, luciferin-H luminescence, 60 min; series mostly up to 57.1 µM
Outline: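 10nM CYP2C9 + 100uM Luciferin-H (=KM), 25mM KPO4; cpd 10 min 37C; NADPH regen, 60 min 37C; stop/detect with P450 Glo-Buffer 20 min; luminescence. Norm. to 57uM sulphaphenazole as full inhibition.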

[13] = target: Cytochrome P450 3A4 (Homo sapiens) (UniProt P08684); test: qHTS Assay for Inhibitors and Substrates of Cytochrome P450 3A4 (AID 884; active means well fitted curve in the direction sought with a large enough effect; an effect the other way counts as inactive or inconclusive; further: nearly all actives have a fitted effect of over 50% in size; further: potency means the concentration at half of the fitted maximal effect); conditions: recombinant CYP3A4, Luciferin-PPXE luminescence; series mostly up to 57.1 µM
Outline: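 Luminescent readout of luciferin produced by CYP3A4 (20 nM) dealkylation of Luciferin-PPXE, 25 uM (its KM). NADPH-driven reaction ran 60 min at RT after 10 min compound preincubation; data scaled to 57 uM ketoconazole as 100% inhibition.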

[14] = target: Cytochrome P450 2D6 (Homo sapiens) (UniProt P10635); test: qHTS Assay for Inhibitors and Substrates of Cytochrome P450 2D6 (AID 891; active means well fitted curve in the direction sought with a large enough effect; an effect the other way counts as inactive or inconclusive;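 further: luciferin methyl ether substrate demethylated by CYP2D6 with NADPH regeneration; on the % scale 0 is the no-effect control and ±100 the full control effect; nearly all actives have a fitted effect of over 60% in size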); conditions: recombinant CYP2D6, luciferin-ME EGE luminescence; series mostly up to 57.1 µM
Outline: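 Luminescent read-out of luciferin formed by 5 nM human CYP2D6 demethylating 30 uM Luciferin-ME EGE (Km level) over 60 min at room temperature after NADPH regeneration addition. Data normalized to full inhibition by 1.43 uM quinidine.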

[15] = target: Cytochrome P450 2C19 (Homo sapiens) (UniProt P33261); test: qHTS Assay for Inhibitors and Substrates of Cytochrome P450 2C19 (AID 899; active means well fitted curve in the direction sought with a large enough effect; an effect the other way counts as inactive or inconclusive; further: nearly all actives have a fitted effect of over 60% in size; further: potency means the concentration at half of the fitted maximal effect); conditions: recombinant CYP2C19, luciferin-H EGE luminescence; series mostly up to 57.1 µM
Outline: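 Luminescent read-out of luciferin formed from Luciferin-H EGE (10uM, equal to KM). Enzyme 5nM in 50mM KPO4; compound added, 10 min at 37C, then NADPH regenerating system for 60 min at 37C. Full inhibition defined by 57uM ketoconazole.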

[16] = Confirmation and Secondary Assay for Modulators of Hemoglobin Beta Chain Splicing at IVS2 654 locus (AID 910; active means well fitted curve in the direction sought with a large enough effect; an effect the other way counts as inactive or inconclusive;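 further: HeLa cells stably carrying EGFP split by mutant beta-globin IVS2-654 intron; % of control where 0% means no effect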); conditions: HeLa EGFP-654 splicing reporter, GFP fluorescence, 48 h; series mostly up to 38.3 µM
Outline: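 HeLa cells stably expressing EGFP interrupted by β-globin IVS2-654 intron, seeded overnight in Opti-MEM/2% FCS, then treated 2 days at 37 °C. Restored splicing read as total peak GFP intensity per well by laser scanning cytometry (488 nm excitation, 500–520 nm emission); 500 nM antisense PNA as control.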

[17] = qHTS Assay for Identification of Small Molecule Agonists for Hypoxia Response Element Signaling Pathway (AID 914; active means well fitted activation curve with a large enough effect in the signal ratio, with a control signal flat, not every such curve was filed as active; the % refers to the signal ratio; further: % of control where 0% means no effect); conditions: ME-180 (cervical carcinoma) HRE-bla reporter, beta-lactamase ratio, CoCl2, 17 h; activation: hits give high values
Outline: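 HRE-bla ME-180 cells with beta-lactamase reporter under hypoxia response element, compounds with EC50 CoCl2 for 17 hours at 37 C. CCF4 substrate, 460nm/530nm emission ratio gave %Activity; AC50 from titration series.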

[18] = Confirmation and Secondary Assay for Modulators of Hemoglobin Beta Chain Splicing at IVS2 705 locus (AID 930; active means well fitted curve in the direction sought with a large enough effect; an effect the other way counts as inactive or inconclusive;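 further: HeLa cells stably expressing the EGFP-705 splicing reporter; GFP fluorescence per well restored by corrected splicing of the IVS2-705 intron in EGFP; % of control where 0% means no effect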); conditions: HeLa EGFP-705 splicing reporter, GFP fluorescence, 48 h; series mostly up to 38.3 µM
Outline: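 HeLa cells stably carrying EGFP interrupted by mutant beta-globin intron 2 (IVS2-705) treated 2 days at 37C with compound; 500 nM antisense PNA as control. Correct splicing read as total peak GFP intensity per well by laser-scanning cytometry.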

[19] = target: Ubiquitin carboxyl-terminal hydrolase 1 (Homo sapiens) (UniProt O94782); test: Inhibitors of USP1/UAF1: Pilot qHTS (AID 504865; active means well fitted curve in the direction sought with a large enough effect; an effect the other way counts as inactive or inconclusive;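 further: rhodamine fluorescence freed from ubiquitin-rhodamine substrate followed over time; top concentration of the series differs between compounds; on the % scale 0 is the no-effect control and ±100 the full control effect; nearly all actives have a fitted effect of over 35% in size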); conditions: purified USP1/UAF1, Ub-rhodamine cleavage fluorescence; series mostly up to 54.9 µM
Outline: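 Kinetic fluorescence assay: 1nM USP1/UAF1, 15 min compound preincubation, then 150nM Ub-Rho; 480/540 nm.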

Chain of Cytochrome P450 3A4 (Homo sapiens) (P08684 whole entry, looked up): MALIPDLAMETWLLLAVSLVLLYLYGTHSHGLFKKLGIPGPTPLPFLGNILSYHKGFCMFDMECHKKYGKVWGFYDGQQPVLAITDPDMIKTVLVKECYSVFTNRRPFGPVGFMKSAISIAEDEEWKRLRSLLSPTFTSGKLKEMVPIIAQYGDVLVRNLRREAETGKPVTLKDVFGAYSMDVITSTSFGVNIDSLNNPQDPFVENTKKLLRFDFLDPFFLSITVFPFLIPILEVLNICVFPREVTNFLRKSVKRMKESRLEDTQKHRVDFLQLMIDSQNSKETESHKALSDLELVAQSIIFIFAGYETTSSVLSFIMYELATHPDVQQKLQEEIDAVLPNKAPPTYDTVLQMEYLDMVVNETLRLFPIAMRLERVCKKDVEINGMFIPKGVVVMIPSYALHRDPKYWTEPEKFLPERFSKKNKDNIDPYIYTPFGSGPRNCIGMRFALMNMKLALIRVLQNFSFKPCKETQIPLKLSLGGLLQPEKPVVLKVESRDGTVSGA
Chain of 3',5'-cyclic-AMP phosphodiesterase 4B (Homo sapiens) (Q07343 whole entry, looked up): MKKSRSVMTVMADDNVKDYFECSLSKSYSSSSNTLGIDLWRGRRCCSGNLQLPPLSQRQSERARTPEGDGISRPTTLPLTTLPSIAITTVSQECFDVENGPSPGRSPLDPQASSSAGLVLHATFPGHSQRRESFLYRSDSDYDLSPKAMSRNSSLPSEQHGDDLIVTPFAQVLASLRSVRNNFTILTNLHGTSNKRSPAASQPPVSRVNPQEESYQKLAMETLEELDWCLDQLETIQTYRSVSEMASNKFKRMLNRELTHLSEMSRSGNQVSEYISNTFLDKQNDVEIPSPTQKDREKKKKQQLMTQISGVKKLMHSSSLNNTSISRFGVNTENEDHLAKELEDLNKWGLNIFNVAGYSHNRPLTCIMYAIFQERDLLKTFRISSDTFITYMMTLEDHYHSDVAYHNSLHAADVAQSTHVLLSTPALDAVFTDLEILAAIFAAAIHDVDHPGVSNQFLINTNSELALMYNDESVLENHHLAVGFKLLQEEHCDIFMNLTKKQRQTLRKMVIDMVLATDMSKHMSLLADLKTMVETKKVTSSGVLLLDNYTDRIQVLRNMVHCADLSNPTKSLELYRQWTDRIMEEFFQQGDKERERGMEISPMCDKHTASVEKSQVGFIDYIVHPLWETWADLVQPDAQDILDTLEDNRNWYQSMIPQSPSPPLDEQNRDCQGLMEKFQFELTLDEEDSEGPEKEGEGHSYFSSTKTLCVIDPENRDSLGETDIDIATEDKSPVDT
Chain of Glucocorticoid receptor (Homo sapiens) (P04150 whole entry, looked up, the tested form may be a part): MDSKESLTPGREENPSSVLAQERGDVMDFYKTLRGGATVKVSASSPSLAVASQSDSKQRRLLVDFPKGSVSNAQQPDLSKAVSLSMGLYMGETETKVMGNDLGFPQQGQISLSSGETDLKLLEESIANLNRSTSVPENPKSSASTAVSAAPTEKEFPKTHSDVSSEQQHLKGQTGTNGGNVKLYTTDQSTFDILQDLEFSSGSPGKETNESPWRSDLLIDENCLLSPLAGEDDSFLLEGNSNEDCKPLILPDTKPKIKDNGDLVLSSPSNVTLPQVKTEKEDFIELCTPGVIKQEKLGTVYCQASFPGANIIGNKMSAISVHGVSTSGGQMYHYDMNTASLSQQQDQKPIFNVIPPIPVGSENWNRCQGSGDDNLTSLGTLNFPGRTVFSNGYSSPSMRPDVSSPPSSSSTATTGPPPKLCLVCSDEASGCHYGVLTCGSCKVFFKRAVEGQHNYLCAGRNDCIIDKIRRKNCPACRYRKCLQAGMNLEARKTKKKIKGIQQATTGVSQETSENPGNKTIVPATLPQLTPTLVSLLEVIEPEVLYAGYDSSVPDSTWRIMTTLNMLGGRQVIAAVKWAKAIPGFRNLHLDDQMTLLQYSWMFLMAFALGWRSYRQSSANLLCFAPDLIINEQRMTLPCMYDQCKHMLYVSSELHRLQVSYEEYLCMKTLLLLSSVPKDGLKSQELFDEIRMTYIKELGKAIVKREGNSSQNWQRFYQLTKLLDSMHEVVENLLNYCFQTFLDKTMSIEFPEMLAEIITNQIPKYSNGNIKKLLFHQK
Chain of Cytochrome P450 1A2 (Homo sapiens) (P05177 whole entry, looked up): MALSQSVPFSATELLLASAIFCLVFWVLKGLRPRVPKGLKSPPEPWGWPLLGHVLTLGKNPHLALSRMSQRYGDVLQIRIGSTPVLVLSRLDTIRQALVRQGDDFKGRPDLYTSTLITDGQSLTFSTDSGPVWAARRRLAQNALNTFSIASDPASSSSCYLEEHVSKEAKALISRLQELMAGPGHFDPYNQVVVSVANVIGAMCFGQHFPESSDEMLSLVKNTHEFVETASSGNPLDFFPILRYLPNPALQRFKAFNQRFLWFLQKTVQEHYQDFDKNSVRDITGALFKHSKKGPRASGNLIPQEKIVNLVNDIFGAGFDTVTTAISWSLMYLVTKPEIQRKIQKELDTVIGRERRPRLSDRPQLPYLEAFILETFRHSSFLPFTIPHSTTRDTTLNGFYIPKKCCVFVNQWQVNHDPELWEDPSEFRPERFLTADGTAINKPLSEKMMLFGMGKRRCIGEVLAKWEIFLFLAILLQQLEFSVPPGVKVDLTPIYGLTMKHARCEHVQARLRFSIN
Chain of Lysosomal acid glucosylceramidase (Homo sapiens) (P04062 whole entry, looked up): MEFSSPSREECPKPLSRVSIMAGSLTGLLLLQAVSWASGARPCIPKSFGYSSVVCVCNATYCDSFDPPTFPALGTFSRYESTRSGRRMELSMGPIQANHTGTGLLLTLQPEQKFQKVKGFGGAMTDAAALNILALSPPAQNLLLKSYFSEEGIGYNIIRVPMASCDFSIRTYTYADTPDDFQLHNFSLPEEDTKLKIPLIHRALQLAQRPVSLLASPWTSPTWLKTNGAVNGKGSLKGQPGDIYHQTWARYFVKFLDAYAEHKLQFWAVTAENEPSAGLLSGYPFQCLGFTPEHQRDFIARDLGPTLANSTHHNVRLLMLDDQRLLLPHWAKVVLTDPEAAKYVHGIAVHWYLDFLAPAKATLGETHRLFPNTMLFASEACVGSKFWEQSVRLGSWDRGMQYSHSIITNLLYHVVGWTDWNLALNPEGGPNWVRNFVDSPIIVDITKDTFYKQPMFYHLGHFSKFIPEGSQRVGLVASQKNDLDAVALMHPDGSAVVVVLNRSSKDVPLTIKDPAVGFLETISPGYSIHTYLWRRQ
Chain of Cytochrome P450 2C19 (Homo sapiens) (P33261 whole entry, looked up): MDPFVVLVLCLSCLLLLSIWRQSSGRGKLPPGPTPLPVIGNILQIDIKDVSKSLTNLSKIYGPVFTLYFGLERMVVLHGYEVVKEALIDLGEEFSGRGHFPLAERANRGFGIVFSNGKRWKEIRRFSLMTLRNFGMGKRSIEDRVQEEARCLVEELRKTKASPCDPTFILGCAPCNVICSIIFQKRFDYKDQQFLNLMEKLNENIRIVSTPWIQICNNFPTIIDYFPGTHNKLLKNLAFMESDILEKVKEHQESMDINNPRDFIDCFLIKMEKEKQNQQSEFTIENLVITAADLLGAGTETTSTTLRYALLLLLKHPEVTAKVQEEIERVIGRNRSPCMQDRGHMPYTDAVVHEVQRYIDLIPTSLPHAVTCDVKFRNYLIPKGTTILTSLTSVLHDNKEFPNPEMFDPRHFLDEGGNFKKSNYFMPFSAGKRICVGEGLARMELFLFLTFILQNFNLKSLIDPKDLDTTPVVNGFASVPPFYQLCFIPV
Chain of Cytochrome P450 2D6 (Homo sapiens) (P10635 whole entry, looked up): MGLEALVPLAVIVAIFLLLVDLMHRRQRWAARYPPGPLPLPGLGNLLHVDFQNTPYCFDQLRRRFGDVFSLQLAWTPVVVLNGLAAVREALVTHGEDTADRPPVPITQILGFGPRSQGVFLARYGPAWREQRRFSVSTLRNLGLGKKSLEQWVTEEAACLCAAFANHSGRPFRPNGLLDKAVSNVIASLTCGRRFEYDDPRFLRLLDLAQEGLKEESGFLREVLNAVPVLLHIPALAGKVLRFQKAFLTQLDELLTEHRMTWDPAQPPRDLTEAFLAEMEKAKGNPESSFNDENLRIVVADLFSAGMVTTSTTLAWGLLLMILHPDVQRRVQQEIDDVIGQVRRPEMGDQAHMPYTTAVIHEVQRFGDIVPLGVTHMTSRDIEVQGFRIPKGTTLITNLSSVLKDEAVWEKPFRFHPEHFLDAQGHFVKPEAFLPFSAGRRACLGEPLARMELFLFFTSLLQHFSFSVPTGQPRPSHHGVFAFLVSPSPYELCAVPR
Chain of Cytochrome P450 2C9 (Homo sapiens) (P11712 whole entry, looked up): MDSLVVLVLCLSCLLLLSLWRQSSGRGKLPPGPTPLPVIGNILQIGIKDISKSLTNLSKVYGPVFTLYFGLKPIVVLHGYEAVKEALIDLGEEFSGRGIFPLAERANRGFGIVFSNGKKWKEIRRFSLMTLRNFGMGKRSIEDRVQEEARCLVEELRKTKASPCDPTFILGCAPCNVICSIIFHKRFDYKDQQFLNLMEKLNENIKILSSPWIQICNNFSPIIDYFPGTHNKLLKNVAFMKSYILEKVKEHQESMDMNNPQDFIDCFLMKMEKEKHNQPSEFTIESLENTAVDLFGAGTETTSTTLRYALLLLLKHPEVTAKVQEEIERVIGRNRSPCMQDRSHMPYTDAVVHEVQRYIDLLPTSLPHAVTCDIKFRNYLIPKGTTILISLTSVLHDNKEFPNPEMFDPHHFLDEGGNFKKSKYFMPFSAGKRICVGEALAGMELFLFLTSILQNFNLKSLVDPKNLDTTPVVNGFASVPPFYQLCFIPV

Row | SMILES | Potency [1] [µM] | activity change, negative = inhibition [2] [%] | Potency [3] | activity change, negative = inhibition [4] [%] | activity, negative = inhibition [5] [%] | Potency [6] [µM] | Potency [7] [µM] | Potency [8] | Potency [9] | outcome [10] | Potency [11] | Potency [12] | Potency [13] | Potency [14] | Potency [15] | Potency [16] | activation [17] [%] | outcome [18] | Potency [19]
1 | O=c1c(CCc2ccccc2)nc2cncnc2n1-c1ccccc1 | > 11.4 | -24.4 | 15.8 µM (active) | -14 | -17.6 | > 9.22 | > 46 | inactive | inactive | inactive |  |  |  |  |  |  |  |  | 
2 | N#Cc1cccc(NC(=O)N2CC[C@@]3(CCCN(C(=O)c4cc(C(F)(F)F)cc(C(F)(F)F)c4)C3)C2)c1 | > 11.4 | 3.48 | inactive | 5.16 | -10.2 |  | > 46 | inactive |  | inactive | inactive | inactive | inactive | inactive | inactive |  |  |  | 
3 | Cc1cccc(CNc2ncncc2-c2cccc(NS(C)(=O)=O)c2)c1 | > 11.4 | -5.04 | 12.6 µM (active) | 8.42 | 0.163 |  | > 46 | inactive | inactive | inactive | inactive |  | 0.158 µM (active) |  | 6.31 µM (active) | inactive | 3.55 | inactive | inactive
4 | CC(=O)N1CCC2(CCCN(c3ncccn3)C2)CC1 | > 11.4 | -18.1 | inactive | 4.89 | -2.74 |  | > 46 | inactive |  | inactive | inactive |  |  |  |  |  |  |  | 
5 | CC(=O)N1CCC2(CC1)CCN(c1cccc(-c3ccccc3)c1)CC2 | > 11.4 | -13.2 | 3.98 µM (active) | 16.7 | 18.6 |  | > 46 | inactive |  | inactive | inactive |  |  |  |  |  |  |  | 
6 | COCC(=O)N1CCC2(CCCN(C(=O)Nc3ccccc3)C2)CC1 | > 11.4 | -1.58 | inactive | 13.8 | 3.14 |  | > 46 | inactive |  | inactive | inactive |  |  |  |  |  |  |  | 
7 | COCC(=O)N1CCC2(CCCN(Cc3nccs3)C2)CC1 | > 11.4 | -21.8 | inactive | -25.4 | -1.77 |  | > 46 | inactive |  | inactive | inactive |  |  |  |  |  |  |  | 
8 | COc1cccc(Nc2ncc3nc(CCc4ccccc4)c(=O)n(CCC#N)c3n2)c1 | > 11.4 | -11.6 | inactive | -14.1 | -2.69 | > 9.22 | > 46 | inactive | inactive | inactive |  |  |  |  |  |  |  |  | 
9 | CC(=O)N1CCC2(CC1)CCN(c1ccccn1)CC2 | > 11.4 | 1.64 | inactive | -29.8 | 6.98 |  | > 46 | inactive |  | inactive | inactive |  |  |  |  |  |  |  | 
10 | COc1ccc(C(=O)N2CCC3(CCCN(C)C3)CC2)cc1 | > 11.4 | 2.83 | inactive | 0.644 | -7.5 |  | > 46 | inactive |  | inactive |  |  |  |  |  |  |  |  | 
11 | COc1ncc2nc(CCc3ccccc3)c(=O)n(CCC#N)c2n1 | > 11.4 | -1.07 | 15.8 µM (active) | -10.8 | -4.61 | > 9.22 | > 46 | inactive |  | inactive | inactive |  |  |  |  |  | -14.7 |  | 
12 | COC(=O)N1CCC2(CC1)CN(C(=O)Nc1cccc(F)c1)C2 | > 11.4 | -2.84 | inactive | 0.322 | -2.22 |  | > 46 | inactive |  | inactive | inactive |  |  |  |  |  |  |  | 
13 | O=C(c1cccc(F)c1)N1CCC2(CCCN(c3ccc(-c4ccccc4)cc3)C2)CC1 | > 11.4 | 6.64 | 15.8 µM (active) | -3.55 | 1.09 |  | > 46 | inactive |  | inactive | inactive |  |  |  |  |  |  |  | 
14 | COc1ccc(NC(=O)N2CCC3(CC2)CCN(C(=O)c2cccn2C)CC3)cc1 | > 11.4 | -7.7 | inactive | -0.784 | 2.55 |  | > 46 | inactive |  | inactive | inactive |  | inactive |  |  |  |  |  | 
15 | COc1cccc(Cn2c(=O)c(-c3ccccc3)nc3cnc(N(C)C)nc32)c1 | > 11.4 | 8.64 | 10 µM (active) | -16.4 | 11.4 | > 9.22 | > 46 |  | inactive | inactive |  |  | 6.31 µM (active) |  |  |  |  |  | 
